What all share (assay): DAPPL (digital affinity profiling via proximity ligation, sequencing); 10 mM Tris-HCl pH 7.5, 50 mM NaCl, 1 mM DTT, 4% glycerol, room temperature, 30 min; GST-TFs on glutathione beads, 16-mer random dsDNA library, 0.1% formaldehyde crosslink after washing; high values mean tight binding
What all share (conditions): protein: recombinant; tags: N-terminal GST; dsDNA, one strand shown

The target of one test is T1, FLI1 (Homo sapiens, UniProt Q01543 1-452).
T1 sequence: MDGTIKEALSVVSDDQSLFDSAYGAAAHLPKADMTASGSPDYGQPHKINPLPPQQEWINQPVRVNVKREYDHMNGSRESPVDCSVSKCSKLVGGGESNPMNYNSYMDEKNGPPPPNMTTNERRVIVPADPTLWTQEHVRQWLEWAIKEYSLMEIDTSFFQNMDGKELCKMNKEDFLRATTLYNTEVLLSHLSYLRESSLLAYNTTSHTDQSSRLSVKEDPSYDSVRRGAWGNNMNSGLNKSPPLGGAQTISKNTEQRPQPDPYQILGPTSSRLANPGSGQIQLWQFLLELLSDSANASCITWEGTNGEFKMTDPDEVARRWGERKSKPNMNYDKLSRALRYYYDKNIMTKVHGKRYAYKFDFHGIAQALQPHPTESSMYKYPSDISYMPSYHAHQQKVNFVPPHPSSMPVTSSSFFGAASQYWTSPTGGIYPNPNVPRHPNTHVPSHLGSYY
Summed up:
(§1)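 Binding signal is defined as a hexamer's read frequency for one factor over its frequency for the tag-only sample. To obtain reads, GST-fused human transcription factors were expressed in yeast, captured on glutathione beads, barcoded with DNA and pooled with that sample. Pools met 200 nmole of a 16-mer random double-stranded DNA library in Tris/NaCl/DTT/glycerol buffer for 30 min at room temperature before washing, 0.1% formaldehyde crosslinking, proximity ligation (BsaI/T4 ligase, 1 h, 37 °C), PCR and Illumina NextSeq500 sequencing.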

Another test addresses T2, ELK1 (Homo sapiens, UniProt P19419 1-428).
T2 sequence: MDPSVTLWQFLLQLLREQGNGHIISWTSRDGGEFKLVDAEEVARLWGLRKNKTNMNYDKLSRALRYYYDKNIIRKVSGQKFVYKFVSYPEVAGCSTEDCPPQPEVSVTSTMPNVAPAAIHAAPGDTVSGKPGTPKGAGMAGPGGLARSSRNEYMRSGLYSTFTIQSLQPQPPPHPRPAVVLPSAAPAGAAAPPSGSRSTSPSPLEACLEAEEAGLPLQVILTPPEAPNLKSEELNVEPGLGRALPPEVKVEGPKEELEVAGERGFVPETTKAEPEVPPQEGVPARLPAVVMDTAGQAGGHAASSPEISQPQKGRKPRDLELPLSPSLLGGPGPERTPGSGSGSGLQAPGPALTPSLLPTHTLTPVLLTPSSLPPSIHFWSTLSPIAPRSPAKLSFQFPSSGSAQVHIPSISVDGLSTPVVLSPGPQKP
Put shortly:
as §1

A further test has as its target T3, GABPA (Homo sapiens, UniProt Q06546 1-454).
T3 sequence: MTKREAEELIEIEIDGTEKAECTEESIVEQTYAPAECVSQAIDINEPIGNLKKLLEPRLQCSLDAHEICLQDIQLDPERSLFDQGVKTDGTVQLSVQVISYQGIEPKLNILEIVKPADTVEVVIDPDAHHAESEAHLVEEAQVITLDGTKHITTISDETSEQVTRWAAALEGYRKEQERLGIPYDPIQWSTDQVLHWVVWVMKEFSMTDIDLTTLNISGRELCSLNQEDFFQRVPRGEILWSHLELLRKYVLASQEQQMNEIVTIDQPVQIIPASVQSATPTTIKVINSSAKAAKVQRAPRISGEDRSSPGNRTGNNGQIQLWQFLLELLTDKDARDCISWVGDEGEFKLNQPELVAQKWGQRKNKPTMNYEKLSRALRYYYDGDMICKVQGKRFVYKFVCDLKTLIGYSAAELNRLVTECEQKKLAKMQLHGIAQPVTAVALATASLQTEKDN
Summed up: as §1

A further test addresses T4, ERG (Homo sapiens, UniProt P11308 1-479).
T4 sequence: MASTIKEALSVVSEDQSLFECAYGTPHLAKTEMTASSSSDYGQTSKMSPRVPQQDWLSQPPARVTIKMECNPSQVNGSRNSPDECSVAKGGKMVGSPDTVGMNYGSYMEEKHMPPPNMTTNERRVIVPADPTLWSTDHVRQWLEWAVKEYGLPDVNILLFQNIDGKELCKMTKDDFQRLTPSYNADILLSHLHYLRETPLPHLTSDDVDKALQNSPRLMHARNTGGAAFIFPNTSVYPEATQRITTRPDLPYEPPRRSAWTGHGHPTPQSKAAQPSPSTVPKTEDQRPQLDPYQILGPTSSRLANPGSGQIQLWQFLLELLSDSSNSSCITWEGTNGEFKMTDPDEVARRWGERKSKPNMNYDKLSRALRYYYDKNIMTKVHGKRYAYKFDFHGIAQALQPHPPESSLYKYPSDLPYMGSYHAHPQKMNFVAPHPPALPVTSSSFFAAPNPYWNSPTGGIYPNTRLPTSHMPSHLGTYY
Put shortly:
as §1

The next test deals with ELF1 (Homo sapiens, UniProt P32519 1-619). Summed up: as §1
Chain of ELF1 (P32519 whole entry): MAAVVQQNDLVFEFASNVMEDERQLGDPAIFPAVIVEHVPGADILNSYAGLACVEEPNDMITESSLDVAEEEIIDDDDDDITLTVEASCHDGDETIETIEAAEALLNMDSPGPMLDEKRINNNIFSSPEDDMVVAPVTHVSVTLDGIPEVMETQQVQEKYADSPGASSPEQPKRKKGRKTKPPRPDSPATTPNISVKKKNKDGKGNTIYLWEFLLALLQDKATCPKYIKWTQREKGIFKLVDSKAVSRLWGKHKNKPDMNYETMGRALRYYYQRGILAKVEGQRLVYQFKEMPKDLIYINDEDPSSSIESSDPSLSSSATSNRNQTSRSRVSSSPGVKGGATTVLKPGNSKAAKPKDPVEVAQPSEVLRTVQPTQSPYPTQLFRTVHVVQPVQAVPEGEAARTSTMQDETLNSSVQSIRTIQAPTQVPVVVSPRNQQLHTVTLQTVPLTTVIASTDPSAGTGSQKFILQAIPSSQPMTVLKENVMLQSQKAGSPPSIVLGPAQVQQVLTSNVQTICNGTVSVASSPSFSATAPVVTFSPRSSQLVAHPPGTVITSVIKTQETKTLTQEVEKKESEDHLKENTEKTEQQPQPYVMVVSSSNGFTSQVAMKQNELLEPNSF
The target of a further test is T5, EHF (Homo sapiens, UniProt Q9NZC4 1-300).
T5 sequence: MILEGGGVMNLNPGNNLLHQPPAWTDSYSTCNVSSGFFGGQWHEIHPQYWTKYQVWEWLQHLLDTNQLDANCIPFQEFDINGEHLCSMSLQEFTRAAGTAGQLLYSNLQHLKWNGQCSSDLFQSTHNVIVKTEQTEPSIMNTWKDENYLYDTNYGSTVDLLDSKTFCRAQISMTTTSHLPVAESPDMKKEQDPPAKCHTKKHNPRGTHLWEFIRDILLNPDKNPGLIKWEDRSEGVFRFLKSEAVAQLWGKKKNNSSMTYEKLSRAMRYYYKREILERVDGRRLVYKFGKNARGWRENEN
Put shortly:
as §1

Another test deals with SPI1 (Homo sapiens, UniProt P17947 1-270). Put shortly: as §1
The next test deals with SPIB (Homo sapiens, UniProt Q01892 1-262). Summed up:
as §1

In a further test the target is T6, ELK3 (Homo sapiens, UniProt P41970 1-407).
T6 sequence: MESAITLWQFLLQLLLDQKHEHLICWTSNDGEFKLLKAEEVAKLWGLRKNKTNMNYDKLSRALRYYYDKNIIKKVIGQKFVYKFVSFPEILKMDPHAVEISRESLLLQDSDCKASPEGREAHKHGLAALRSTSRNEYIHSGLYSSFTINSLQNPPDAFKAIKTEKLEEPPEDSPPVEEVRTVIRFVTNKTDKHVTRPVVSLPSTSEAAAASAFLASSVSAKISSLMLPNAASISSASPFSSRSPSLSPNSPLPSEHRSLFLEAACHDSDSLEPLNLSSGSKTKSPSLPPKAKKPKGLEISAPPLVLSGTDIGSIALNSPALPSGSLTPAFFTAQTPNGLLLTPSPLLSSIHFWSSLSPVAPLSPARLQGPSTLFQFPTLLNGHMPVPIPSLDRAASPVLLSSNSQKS
Summed up:
as §1

Chain of SPIB (Q01892 whole entry): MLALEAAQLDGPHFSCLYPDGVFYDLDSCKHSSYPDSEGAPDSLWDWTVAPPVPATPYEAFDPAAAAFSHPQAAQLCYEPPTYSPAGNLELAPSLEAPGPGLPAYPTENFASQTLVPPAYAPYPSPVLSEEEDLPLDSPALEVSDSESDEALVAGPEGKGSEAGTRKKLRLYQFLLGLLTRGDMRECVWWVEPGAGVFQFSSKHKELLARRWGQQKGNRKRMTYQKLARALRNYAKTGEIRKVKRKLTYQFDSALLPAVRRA

GGTCTC: the binding signal with FLI1 was 2.92 fold enrichment (6-mer frequency, TF over GST control); with ELK1 it was 2.66 fold enrichment (6-mer frequency, TF over GST control); with GABPA it was 2.5 fold enrichment (6-mer frequency, TF over GST control); with ERG, 2.46 fold enrichment (6-mer frequency, TF over GST control); with ELF1, 2.74 fold enrichment (6-mer frequency, TF over GST control); with EHF it was 2.55 fold enrichment (6-mer frequency, TF over GST control). Further, the binding signal was 2.89 fold enrichment (6-mer frequency, TF over GST control) with SPI1; 2.59 fold enrichment (6-mer frequency, TF over GST control) with SPIB; 2.2 fold enrichment (6-mer frequency, TF over GST control) with ELK3.
On to TTTGCT, for which the binding signal is 1.25 fold enrichment (6-mer frequency, TF over GST control) with FLI1; 1.17 fold enrichment (6-mer frequency, TF over GST control) in the test with ELK1; 1.29 fold enrichment (6-mer frequency, TF over GST control) with GABPA; 1.18 fold enrichment (6-mer frequency, TF over GST control) with ERG; 1.21 fold enrichment (6-mer frequency, TF over GST control) with ELF1; 1.18 fold enrichment (6-mer frequency, TF over GST control) with EHF. Moreover, the binding signal with SPI1 was 1.21 fold enrichment (6-mer frequency, TF over GST control); with SPIB it was 1.24 fold enrichment (6-mer frequency, TF over GST control); with ELK3 it was 1.25 fold enrichment (6-mer frequency, TF over GST control).
In the case of TTCACG, the binding signal is 1.48 fold enrichment (6-mer frequency, TF over GST control) with FLI1; 1.44 fold enrichment (6-mer frequency, TF over GST control) in the test with ELK1; 1.41 fold enrichment (6-mer frequency, TF over GST control) with GABPA; 1.37 fold enrichment (6-mer frequency, TF over GST control) with ERG; 1.38 fold enrichment (6-mer frequency, TF over GST control) in the test with ELF1; 1.29 fold enrichment (6-mer frequency, TF over GST control) with EHF. The binding signal in the test with SPI1 was 1.3 fold enrichment (6-mer frequency, TF over GST control); in the test with SPIB, 1.31 fold enrichment (6-mer frequency, TF over GST control); with ELK3, 1.42 fold enrichment (6-mer frequency, TF over GST control).
As to CCTTCT, the binding signal in the test with FLI1 is 1.62 fold enrichment (6-mer frequency, TF over GST control); in the test with ELK1 it was 1.42 fold enrichment (6-mer frequency, TF over GST control); with GABPA, 1.6 fold enrichment (6-mer frequency, TF over GST control); in the test with ERG it was 1.54 fold enrichment (6-mer frequency, TF over GST control); with ELF1, 1.63 fold enrichment (6-mer frequency, TF over GST control); in the test with EHF, 1.67 fold enrichment (6-mer frequency, TF over GST control). Besides, the binding signal in the test with SPI1 was 1.67 fold enrichment (6-mer frequency, TF over GST control); in the test with SPIB it was 1.56 fold enrichment (6-mer frequency, TF over GST control); with ELK3, 1.79 fold enrichment (6-mer frequency, TF over GST control).
On to GCTATA, for which the binding signal is 1.17 fold enrichment (6-mer frequency, TF over GST control) in the test with FLI1; 1.11 fold enrichment (6-mer frequency, TF over GST control) in the test with ELK1; 1.16 fold enrichment (6-mer frequency, TF over GST control) with GABPA; 1.16 fold enrichment (6-mer frequency, TF over GST control) with ERG; 1.19 fold enrichment (6-mer frequency, TF over GST control) with ELF1; 1.16 fold enrichment (6-mer frequency, TF over GST control) in the test with EHF. Further, the binding signal with SPI1 was 1.09 fold enrichment (6-mer frequency, TF over GST control); in the test with SPIB, 1.25 fold enrichment (6-mer frequency, TF over GST control); in the test with ELK3, 1.24 fold enrichment (6-mer frequency, TF over GST control).
With ACTGAT, the binding signal with FLI1 is 1.22 fold enrichment (6-mer frequency, TF over GST control); in the test with ELK1 it was 1.31 fold enrichment (6-mer frequency, TF over GST control); in the test with GABPA it was 1.27 fold enrichment (6-mer frequency, TF over GST control); with ERG it was 1.3 fold enrichment (6-mer frequency, TF over GST control); in the test with ELF1, 1.28 fold enrichment (6-mer frequency, TF over GST control); with EHF, 1.27 fold enrichment (6-mer frequency, TF over GST control). Further, the binding signal in the test with SPI1 is 1.31 fold enrichment (6-mer frequency, TF over GST control); with SPIB, 1.19 fold enrichment (6-mer frequency, TF over GST control); with ELK3, 1.26 fold enrichment (6-mer frequency, TF over GST control).
With AACCTA, the binding signal with FLI1 is 1.03 fold enrichment (6-mer frequency, TF over GST control); with ELK1, 1.08 fold enrichment (6-mer frequency, TF over GST control); in the test with GABPA it was 1.1 fold enrichment (6-mer frequency, TF over GST control); in the test with ERG it was 1.01 fold enrichment (6-mer frequency, TF over GST control); in the test with ELF1, 1.1 fold enrichment (6-mer frequency, TF over GST control); in the test with EHF it was 1.11 fold enrichment (6-mer frequency, TF over GST control). The binding signal with SPI1 was 1.08 fold enrichment (6-mer frequency, TF over GST control); with SPIB, 1.1 fold enrichment (6-mer frequency, TF over GST control); with ELK3, 1.1 fold enrichment (6-mer frequency, TF over GST control).

For the origin of these results see publication PMC7862700, “An all-to-all approach to the identification of sequence-specific readers for epigenetic DNA modifications on cytosine”.
